The results in this text go back to PubChem BioAssay (NCI).

About 83,000 compounds went through this panel and 20% of them were active in at least one assay; those are over-represented in the sample as a whole.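 Testing used 96-well plates and a 48-hour single-concentration exposure. Example: -40 means 40% of the starting cells died.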 Unmarked numbers belong to inactive results. Activity calls are given as the source filed them. How the source made its calls: active means growth percent below 10; inactive means the rest.

Common to all, as to test: NCI-60 one-dose screen, 48 h (100 = growth as untreated, 0 = no growth, -100 = all killed)
Details in all cases: 10 µM

The subject of experiment [1] is DU-145 prostate.
Experiment [2] relates to K-562 leukemia.
The subject of experiment [3] is MALME-3M melanoma.
Experiment [4] has as its system MDA-MB-231 breast.
Experiment [5] concerns RXF 393 renal.
Experiment [6] has as its system SF-268 CNS.
Experiment [7] relates to SF-295 CNS.
The test system of experiment [8] is SF-539 CNS.
For experiment [9], the system named is UACC-257 melanoma.
Experiment [10] deals with M14 melanoma.
The test system of experiment [11] is HCT-15 colon.
Experiment [12] relates to SNB-75 CNS.
Experiment [13] relates to SNB-19 CNS.
The test system of experiment [14] is U251 CNS.
Experiment [15] relates to PC-3 prostate.
Experiment [16] concerns SK-MEL-5 melanoma.
For experiment [17], the system named is UACC-62 melanoma.
Experiment [18] relates to LOX IMVI melanoma.
Experiment [19] relates to SK-MEL-28 melanoma.

On to `N=C(N)c1ccc(-c2ccc(-c3ccccc3)s2)s1`, for which the growth in experiment [1] was -93.8% (active); in [2], -63.1% (active); in experiment [3], -81.1% (active); in experiment [4], -76.8% (active); in [5], -93.2% (active); in [6], -56.6% (active). The growth was -75.3% (active) in experiment [7]; -54.7% (active) in experiment [8]; -59.9% (active) in experiment [9]; -68.9% (active) in [10]; -36.4% (active) in [11]; -6.07% (active) in experiment [12]. For the same compound, the growth in [13] was 10%; in experiment [14] it was -74.6% (active); in experiment [15], -26% (active); in experiment [16], 14.5%; in experiment [17] it was -84.9% (active); in experiment [18], -69.2% (active). For the same compound, in [19], the growth was -95.9% (active).
Consider `Cc1c(C(=O)N[C@H](CO)Cc2ccccc2)[nH]c2ccc(Cl)cc2c1=O`, for which the growth in experiment [1] was 110%; in experiment [2], 95.5%; in experiment [3] it was 104%; in [4], 115%; in experiment [5], 122%; in [6], 104%. Moreover, the growth is 98.2% in experiment [7]; 98.9% in [8]; 108% in [9]; 98.2% in [10]; 100% in [11]; 99.9% in experiment [12]. The growth is 106% in [13]; 92.7% in [14]; 97.6% in experiment [15]; 99% in [16]; 92.9% in experiment [17]; 97.9% in experiment [18]. In addition, the growth in [19] is 114%.
For `Cc1cccc2c1O/C(=C\c1ncc([N+](=O)[O-])n1C)C2=O`, the growth in [1] was -29.7% (active); in experiment [2], 0.421% (active); in experiment [3] it was -51.5% (active); in [4] it was -7.78% (active); in experiment [5] it was -63.7% (active); in experiment [6], -26.4% (active). The growth was -15.2% (active) in experiment [7]; -61% (active) in experiment [8]; -40.8% (active) in experiment [9]; -49.2% (active) in [10]; 5.68% (active) in experiment [11]; 8.32% (active) in experiment [12]. Besides, the growth in experiment [13] was -5.53% (active); in experiment [14], -17.5% (active); in experiment [15], -22.4% (active); in experiment [16] it was -92.2% (active); in experiment [17] it was -66.3% (active); in experiment [18], -39.6% (active). Besides, the growth in experiment [19] was -17.8% (active).
`COc1cc(C2CC(=O)Nc3c2c(C)nn3-c2nc3ccccc3[nH]2)cc(OC)c1O` (configuration not stated): the growth is 96.4% in experiment [1]; 75.7% in [2]; 47.3% in experiment [3]; 7.76% (active) in experiment [4]; 10.4% in experiment [5]; 40.1% in [6]. For the same compound, the growth in experiment [7] is -34.2% (active); in [8], 72.8%; in experiment [9], 44.4%; in experiment [10], 9.64% (active); in experiment [11], 40.3%; in experiment [12], 6.05% (active). The growth in experiment [13] is 44.1%; in experiment [14], 53.3%; in experiment [15], 68.1%; in experiment [16], 60.8%; in experiment [17] it was 67.2%; in experiment [18], 55.1%. Also, the growth in experiment [19] was 13.2%.
For the compound `O=S(=O)(NCCO)c1ccc(OCCOc2ccc(S(=O)(=O)NCCO)cc2)cc1`, the growth in experiment [1] is 107%; in experiment [2], 106%; in experiment [3], 87%; in experiment [4], 89.6%; in experiment [5], 102%; in [6] it was 102%. Further, the growth is 98.1% in experiment [7]; 94.4% in [8]; 95% in [9]; 102% in experiment [10]; 103% in experiment [11]; 95% in experiment [12]. Further, the growth is 102% in experiment [13]; 93.7% in experiment [14]; 89.1% in experiment [15]; 96.5% in experiment [16]; 95.2% in experiment [17]; 96.6% in experiment [18]. Moreover, the growth in experiment [19] was 105%.
For the compound `COc1cc(C)c2sc3ccccc3c(=O)c2c1NCCN(C)C`, the growth in experiment [1] was 77.1%; in [2], -1.18% (active); in experiment [3], 38.9%; in experiment [4], 27.9%; in [5] it was 59.3%; in [6], 61.3%. Further, the growth in [7] is 53.6%; in experiment [8], 66.7%; in [9], -22.8% (active); in experiment [10], 24%; in experiment [11] it was 39.3%; in [12], 50.5%. For the same compound, the growth was 65.2% in experiment [13]; 44.8% in [14]; 53.4% in [15]; 36.9% in experiment [16]; -90.3% (active) in experiment [17]; 26.4% in [18]. For the same compound, the growth in [19] was 54.1%.
For `COc1ccc(-c2cc(=O)n(-c3nc4ccccc4[nH]3)[nH]2)cc1OC`, the growth is 83% in experiment [1]; 26.5% in experiment [2]; 67.2% in [3]; 94.5% in experiment [4]; 3.51% (active) in experiment [5]; 72.3% in [6]. Further, the growth is -12.8% (active) in [7]; 71.3% in experiment [8]; 89.2% in experiment [9]; 54.5% in experiment [10]; 32% in experiment [11]; 60.2% in experiment [12]. The growth is 63.2% in experiment [13]; 45.9% in [14]; 62.5% in [15]; 62.7% in [16]; 31% in experiment [17]; 61.8% in [18]. For the same compound, the growth in experiment [19] is 84%.
Take `N#CCC1CCCC1`: the growth was 127% in experiment [1]; 106% in experiment [2]; 114% in experiment [3]; 104% in experiment [4]; 107% in [5]; 114% in experiment [6]. For the same compound, the growth in experiment [7] is 90.6%; in experiment [8] it was 111%; in [9], 100%; in [10], 105%; in experiment [11], 99.7%; in experiment [12] it was 78.7%. The growth in experiment [13] is 98.8%; in [14] it was 97.4%; in [15], 87.9%; in [16] it was 104%; in [17], 99.4%; in [18], 97.2%. For the same compound, the growth in experiment [19] is 97.6%.
